Only some compounds are listed: those with a hit (about 10% of all), similar ones and a draw of the others.
VP16 counter: Gal4-VP16 reporter inhibition counter-screen | Drosophila S2 Gal4-VP16 UAS-luciferase, luminescence, 20 h | Potency, µM (titrated, usually from 53.6 µM), for the others: at the highest dose activity, negative = inhibition, usual class: inhibitors | actives 3.5% (n = 310,000);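 also: Gal4-VP16 expression switched on by copper sulfate through the metallothionein promoter; % is scaled to controls: 0 for no effect and ±100 for the full control effect; nearly all actives have a fitted effect of over 50% in size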
SW480 rerep: inducers of DNA re-replication in SW480 colon cancer cells; Potency, µM (series often up to 46.1 µM), for inactives: at the highest dose re-replication activation, actives largely listed as activators; SW480 DNA re-replication, Hoechst DNA content imaging, 48 h; actives 1.8% (n = 340,000); also: % of control where 0% means no effect; nearly all actives have a fitted effect of over 55% in size
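Image-based read-out: total Hoechst fluorescence of nuclei (405 nm excitation, 500-530 nm emission), with hits raising the fraction of high-intensity nuclei. SW480 colon cells incubated 48 hr with compounds at 37 C.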
MCF10A rerep: inducers of DNA re-replication in MCF 10A breast cells. MCF 10A DNA re-replication, Hoechst nuclear intensity, 48 h. Potency, µM (series often up to 46.1 µM), inactives show top-dose activity, positive = re-replication, usual class: activators. actives 2.9% (n = 350,000). AID 624296; also: % of control where 0% means no effect; nearly all actives have a fitted effect of over 50% in size
RORgamma inh: ROR gamma (mouse) transcription inhibition. P51450. Drosophila S2 Gal4-RORgamma UAS-luciferase reporter, 20 h. Potency, µM (titrated, usually from 53.6 µM), without a hit: at the highest dose activity change, negative = inhibition, usual class: inhibitors. actives 5.4% (n = 310,000); also: % is scaled to controls: 0 for no effect and ±100 for the full control effect; nearly all actives have a fitted effect of over 60% in size
Target sequence (P51450 whole entry, looked up, the tested form may be a part): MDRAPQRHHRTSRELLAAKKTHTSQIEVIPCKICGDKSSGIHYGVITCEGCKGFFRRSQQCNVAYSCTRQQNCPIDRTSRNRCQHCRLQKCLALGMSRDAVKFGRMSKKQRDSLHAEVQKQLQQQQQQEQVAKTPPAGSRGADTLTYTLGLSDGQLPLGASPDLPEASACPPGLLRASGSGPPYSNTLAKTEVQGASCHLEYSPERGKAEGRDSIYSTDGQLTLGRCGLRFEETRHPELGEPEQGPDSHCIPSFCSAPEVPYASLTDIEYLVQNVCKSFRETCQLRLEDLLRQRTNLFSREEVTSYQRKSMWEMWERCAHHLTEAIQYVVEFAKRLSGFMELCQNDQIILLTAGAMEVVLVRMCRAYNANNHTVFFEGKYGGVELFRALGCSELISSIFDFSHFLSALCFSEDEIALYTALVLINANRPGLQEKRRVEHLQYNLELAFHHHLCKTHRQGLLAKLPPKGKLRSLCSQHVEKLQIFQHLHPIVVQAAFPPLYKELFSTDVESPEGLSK
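ROR gamma transcriptional activity was tracked as Gal4-UAS luciferase output in stably transfected Drosophila Schneider cells, with compound added 1 hr before 700 uM copper sulfate induction and a 20 hr ambient-temperature incubation.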
ELG1 DNA repair: blocks ELG1-dependent DNA repair in HEK293T cells. HEK293T ELG1-luciferase reporter, luminescence, 16 h; DNA damage induced by 5-fluorouridine. Potency, µM (series often up to 46.1 µM), inactives show top-dose activity change, negative = inhibition, most hits filed as inhibitors. actives 2.3% (n = 330,000). AID 504467; also: % is scaled to controls: 0 for no effect and ±100 for the full control effect; nearly all actives have a fitted effect of over 55% in size
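Quantitative HTS, concentration-response format. 2,000 cells/well co-treated with 5-fluorouridine and compound, 16 hr in 5% CO2 at 37 °C; ONE-Glo luminescence read after 30 min.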
* hit, by the source's call; ? = inconclusive; · = no result shown; [ ] = remark or other dose. Calls follow the shape of the dose curve; as a rule, active = well fitted curve in the direction sought with a large enough effect; inconclusive = small, poorly fitted or top-dose-only effect, or another doubt; inactive = no such curve, though single readings can be large; an effect the other way counts as inactive or inconclusive. Potency is read from the fitted curve at half-maximal effect.

SMILES	VP16 counter	SW480 rerep	MCF10A rerep	RORgamma inh	ELG1 DNA repair
CCOC(=O)c1c(NC(=O)CCC(=O)O)sc2c1CC(C)(C)OC2	1%	-4%	-4%	?	-3%
Cc1ccc(-c2ccc(=O)n(CC(=O)Nc3ccc4c(c3)OCCO4)n2)cc1	0%	-23%	?	-19%	-1%
CCN(CC)Cc1nc2c(c(=O)[nH]1)C1(CCCC1)Cc1ccccc1-2	11µM*	-1%	?	2.8µM*	-2%
Cc1nc2c(-c3ccc(Cl)cc3)cnn2c2c1CCC2	6%	2%	21µM*	5%	?
COc1cc(/C=C/[N+](=O)[O-])ccc1OC(=O)c1cc2ccccc2oc1=O	7.1µM*	21%	?	16µM*	?
O=C(N/N=C/c1ccc(N2CCOCC2)cc1)c1ccncc1	·	-7%	-1%	·	13%
CC1CN(C(=O)CNC(=O)COc2ccccc2)CC(C)O1 (stereo unspecified)	·	-27%	2%	·	?
Oc1c(C(c2ccccc2)N2CCN(Cc3ccccc3)CC2)sc2ncnn12 (stereo unspecified)	5%	19%	11%	8%	-1%
CC(C)c1ccc(C(=O)NC(=S)NCc2cccnc2)cc1	?	-6%	?	2.8µM*	-3%
CCCCn1c(O)c(N=NC(=O)c2ccncc2)c2cc(Br)ccc21	-1%	-52%	24%	?	?
C/C(=N\NC(=O)c1ccncc1)c1cccc(NC(=O)c2ccc(C(C)(C)C)cc2)c1	4µM*	13%	19%	4.5µM*	?
CCN(CC)c1nc2ccccc2nc1-n1nc(C)cc1C	8%	2%	18%	0%	-8%
CCCCC1(Cc2cccc([N+](=O)[O-])c2)C(=O)N(c2ccccc2)N(c2ccccc2)C1=O	?	?	?	18µM*	-8%
O=C(Cn1cnc2cc([N+](=O)[O-])ccc2c1=O)Nc1cccc2ccccc12	-2%	-10%	?	-2%	-9%
Cc1ccccc1NC(=S)NC1CCN(Cc2ccccc2)CC1	?	0%	0%	18µM*	-29%
COc1ccc2c(c1)[nH]c1c(N3CCN(Cc4ccc5c(c4)OCO5)CC3)ncnc12	10µM*	10%	?	?	21µM*
Cc1ccc(/C=N/Nc2nncc(-c3ccccc3)n2)o1	13µM*	?	-34%	8.9µM*	?
Cc1ccc2sc(-c3ccc(NC(=O)/C=C\C(=O)O)cc3)nc2c1	7%	?	23µM*	-8%	?
CCOC(=O)c1nc(-c2ccccc2)oc1N1CCOCC1	-6%	1%	8%	-10%	-7%
Cc1ccc(S(=O)(=O)NCCC(=O)NNC(=O)COc2ccc(Br)cc2)cc1C	·	3%	-15%	·	-15%
CCOC(=O)N1CCN(c2ccc([N+](=O)[O-])cc2)CC1	-9%	2%	-3%	31%	1%
COc1ccc(N=CC2=C(O)c3ccccc3C2=O)cc1	?	0%	2%	3.2µM*	?
Cc1ccsc1C(=O)NNC(=O)C1C2C=CC(C2)C1C(=O)O (stereo unspecified)	-19%	-8%	-3%	5%	?
Cc1ccc(CNC(=O)COc2ccc(C)nc2[N+](=O)[O-])cc1	0%	2%	12%	40%	3%
COc1ccc(-c2noc3c2-c2nc(-c4ccccc4Cl)sc2CC3)cc1	·	-3%	-10%	·	·
SMILES	VP16 counter	SW480 rerep	MCF10A rerep	RORgamma inh	ELG1 DNA repair
CCOc1ccc(NC(=O)c2ccc(N3CC4CC(C3)c3cccc(=O)n3C4)c(NC(=O)c3cccnc3)c2)cc1 (stereo unspecified)	-6%	-33%	0%	3%	-19%
COC(=O)c1cc(-c2c(-c3cc(OC)c(OC)c(OC)c3)noc2C)cc([N+](=O)[O-])c1	-12%	27%	?	-22%	?
CCOC(=O)c1cnn(-c2cc(C)c3ccccc3n2)c1N	?	0%	0%	0.11µM*	23%
N#Cc1cc2c(=O)n3ccccc3nc2n(CCCN2CCOCC2)c1=O	-3%	?	23µM*	?	-1%
Cc1c(/C=N\NC(=O)c2csc3ccccc23)cnn1C	6%	21µM*	?	?	9%
CC(C)CC(=O)NC(=S)Nc1ccc(N2CCCC2)c(Cl)c1	2.8µM*	-7%	9%	0.4µM*	17%
Cc1nn(C)c(C)c1/C=N/NC(=O)c1csc2ccccc12	7%	-6%[9.22 µM]	-18%	-15%	?
CC1CCCC(C)N1S(=O)(=O)c1ccc(NC(=O)CCN2C(=O)C3CC=CCC3C2=O)cc1 (stereo unspecified)	·	-1%	20%	·	-14%
COc1ccc(C(=O)Nc2ccc(C3=NNC(=O)CC3C)cc2NC(=O)c2ccc(OC)cc2)cc1 (stereo unspecified)	?	?	13%	36%	16µM*
C=CCNCCCCOc1ccc(OCc2ccccc2)cc1	3%	21µM*	?	-30%	?
CC(=O)c1ccc(NC(=O)Cn2c3ccccc3c3nc(=O)cc(C)n32)cc1	2%	-12%	0%	-38%	16%
Cc1ccc(NC(=O)C(C)OC(=O)c2ccc(NC(=O)CC#N)cc2)cc1S(=O)(=O)N1CCOCC1 (stereo unspecified)	·	-1%	-2%	·	-23%
O=C(OCc1nnc(-c2ccccc2)o1)C1CC(=O)N(Cc2ccco2)C1 (stereo unspecified)	0%	-1%	20%	10%	-7%
COc1cccc(C2=NC(C)(C)NC(c3ccccc3O)C2)c1 (stereo unspecified)	5%	11%	?	-8%	?
Cc1ccc(NC(=S)NCC23C=CC(O2)C2C(=O)N(c4ccc(C)cc4)C(=O)C23)cc1 (stereo unspecified)	14µM*	?	?	?	-15%
CC1CN(S(=O)(=O)c2cccc3nsnc23)CC(C)O1 (stereo unspecified)	-2%	21%	18µM*	-43%	0%
O=C(Nc1cccc(Br)c1)c1cccc(OC(=S)N2CCOCC2)c1	-11%	4%	?	?	15µM*
CCn1c(Cc2ccc(OC)cc2)nc2ccccc21	35µM*	2%	23%	11µM*	-15%
CC(=O)c1cccc(CN2CCN(C3CCCCC3)C(CCO)C2)c1 (stereo unspecified)	3%	-2%	0%	-8%	20%
CCn1c(SCC(=O)N/N=C/c2c[nH]c3ccccc23)nnc1-c1ccc(C(C)(C)C)cc1	-27%	?	?	0%	18µM*
Nc1c(C(=O)Nc2cccc(Cl)c2Cl)sc2nc(-c3cccnc3)ccc12	-25%	9.2µM*	5.2µM*	?	9%
CCSc1nnc(NC(=O)c2csc3c2CCCC3)s1	?	15µM*	?	-36%	-4%
CCOC(=O)c1c(COc2ccccc2)oc2ccc(O)cc12	-3%	-8%	-3%	3%	-2%

Screening results: PubChem, National Center for Advancing Translational Sciences (NCATS)
